Experimental data: the supplement of paper PMC8728848
The full list was thinned out, with the strongest signals kept by preference.

What was measured:
Assay in all cases: glycan array binding signal (z-score within array); higher = stronger binding
Conditions in all cases: glycan notation: IUPAC condensed, linker removed
[1] = target: Man(a1-3)[Man(a1-6)]Man(a1-6)[Man(a1-3)]Man(b1-4)GlcNAc(b1-4)GlcNAc
Outline: (§1)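 Glycan array data were curated from 3228 arrays in the Consortium for Functional Glycomics database and kept only where the protein sequence was available. Glycan names were converted to IUPAC-condensed notation, and columns mapping to the same glycan were averaged. The binding signal is a within-array Z-score, averaged across arrays of the same protein sequence at different concentrations or buffers and across linkers. Negative Z-scores can be read as non-binding.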

[2] = target: Neu5Ac(a2-3)Gal(b1-3)GlcNAc(b1-3)GalNAc
Outline: as §1

[3] = target: Neu5Ac(a2-3)Gal(b1-4)GlcNAc(b1-2)Man(a1-3)[Neu5Ac(a2-3)Gal(b1-4)GlcNAc(b1-2)Man(a1-6)]Man(b1-4)GlcNAc(b1-4)GlcNAc
Outline: as §1

[4] = target: Neu5Ac(a2-3)Gal(b1-4)GlcNAc(b1-2)Man(a1-3)[Neu5Ac(a2-3)Gal(b1-4)GlcNAc(b1-2)Man(a1-6)]Man(b1-4)GlcNAc(b1-4)[Fuc(a1-6)]GlcNAc
Outline: as §1

[5] = target: Neu5Ac(a2-3)Gal(b1-4)GlcNAc(b1-3)Gal(b1-4)GlcNAc(b1-2)Man(a1-3)[Neu5Ac(a2-3)Gal(b1-4)GlcNAc(b1-3)Gal(b1-4)GlcNAc(b1-2)Man(a1-6)]Man(b1-4)GlcNAc(b1-4)GlcNAc
Outline: as §1

[6] = target: Neu5Ac(a2-3)Gal(b1-4)GlcNAc(b1-3)Gal(b1-4)GlcNAc(b1-3)GalNAc
Outline: as §1

[7] = target: Neu5Ac(a2-3)Gal(b1-4)GlcNAc(b1-3)[Neu5Ac(a2-3)Gal(b1-4)GlcNAc(b1-6)]GalNAc
Outline: as §1

[8] = target: Neu5Ac(a2-3)Gal(b1-4)[Fuc(a1-3)]GlcNAc(b1-3)Gal(b1-4)GlcNAc
Outline: as §1

[9] = target: Neu5Ac(a2-3)Gal(b1-4)[Fuc(a1-3)]GlcNAc(b1-3)GalNAc
Outline: as §1

[10] = target: Neu5Ac(a2-3)[GalNAc(b1-4)]Gal(b1-4)GlcNAc
Outline: as §1

[11] = target: Neu5Ac(a2-6)Gal(b1-4)GlcNAc(b1-2)Man(a1-3)Man(b1-4)GlcNAc(b1-4)GlcNAc
Outline: as §1

[12] = target: Neu5Ac(a2-6)Gal(b1-4)GlcNAc(b1-2)Man(a1-3)[Man(a1-6)]Man(b1-4)GlcNAc(b1-4)GlcNAc
Outline: as §1

[13] = target: Neu5Ac(a2-6)Gal(b1-4)GlcNAc(b1-2)Man(a1-3)[Neu5Ac(a2-3)Gal(b1-4)GlcNAc(b1-2)Man(a1-6)]Man(b1-4)GlcNAc(b1-4)GlcNAc
Outline: as §1

[14] = target: Neu5Ac(a2-6)Gal(b1-4)GlcNAc(b1-2)Man(a1-3)[Neu5Ac(a2-6)Gal(b1-4)GlcNAc(b1-2)Man(a1-6)]Man(b1-4)GlcNAc(b1-4)[Fuc(a1-6)]GlcNAc
Outline: as §1

[15] = target: Neu5Ac(a2-6)Gal(b1-4)GlcNAc(b1-2)Man(a1-6)Man(b1-4)GlcNAc(b1-4)GlcNAc
Outline: as §1

[16] = target: Neu5Ac(a2-6)Gal(b1-4)GlcNAc(b1-2)Man(a1-6)[Gal(b1-4)GlcNAc(b1-2)Man(a1-3)]Man(b1-4)GlcNAc(b1-4)GlcNAc
Outline: as §1

[17] = target: Neu5Ac(a2-6)Gal(b1-4)GlcNAc(b1-2)Man(a1-6)[GlcNAc(b1-2)Man(a1-3)]Man(b1-4)GlcNAc(b1-4)GlcNAc
Outline: as §1

[18] = target: Neu5Ac(a2-6)Gal(b1-4)GlcNAc(b1-2)Man(a1-6)[Man(a1-3)]Man(b1-4)GlcNAc(b1-4)GlcNAc
Outline: as §1

[19] = target: Neu5Ac(a2-6)Gal(b1-4)GlcNAc(b1-3)Gal(b1-4)GlcNAc(b1-3)[Neu5Ac(a2-6)Gal(b1-4)GlcNAc(b1-3)Gal(b1-4)GlcNAc(b1-6)]GalNAc
Outline: as §1

[20] = target: Neu5Ac(a2-6)Gal(b1-4)GlcNAc(b1-3)Gal(b1-4)[Fuc(a1-3)]GlcNAc(b1-3)Gal(b1-4)[Fuc(a1-3)]GlcNAc
Outline: as §1

[21] = target: Neu5Ac(a2-6)Gal(b1-4)GlcNAc(b1-3)[Neu5Ac(a2-6)Gal(b1-4)GlcNAc(b1-6)]GalNAc
Outline: as §1

[22] = target: Neu5Ac(a2-6)Gal(b1-4)GlcNAc(b1-6)GalNAc
Outline: as §1

[23] = target: Neu5Ac(a2-6)GlcNAc(b1-4)GlcNAc(b1-4)GlcNAc
Outline: as §1

[24] = target: Neu5Ac(a2-8)Neu5Ac(a2-3)[Gal(b1-3)GalNAc(b1-4)]Gal(b1-4)Glc
Outline: as §1

[25] = target: Neu5Gc(a2-3)Gal(b1-4)GlcNAc(b1-3)Gal(b1-4)GlcNAc(b1-2)Man(a1-3)[Neu5Gc(a2-3)Gal(b1-4)GlcNAc(b1-3)Gal(b1-4)GlcNAc(b1-2)Man(a1-6)]Man(b1-4)GlcNAc(b1-4)GlcNAc
Outline: as §1

B1: SialidaseA (Arthrobacter ureafaciens) (protein)
chain: MRSNSTSAPSLVRRAATGVLTCAVSIGLLAGLGLPAQAAPTPPNSPTLPPGSFSETNLAADRTAANFFYRIPALTYLGNDVVLAAWDGRPGSAADAPNPNSIVQRRSTDGGKTWGPVQVIAAGHVADASGPRYGYSDPSYIYDAEANKVFAFFVYSKDQGFGGSQFGNDDADRNVISSAVIESSDAGVTWSQPRLITSVTKPGTSKTNPAAGDVRSNFASSGEGIQLKYGPHKGRLIQQYAGDVRQADGSNKIQAYSVYSDDHGVTWHKGANVGDRMDENKTVELSDGRVLLNSRDNANRGYRKVAVSTDGGATYGPVSQDTELPDPANNGAIARMFPNAAQGSADAKKLIFTNANSKTGRENVSARVSCDDGETWPGVRTIRSGFSAYSTVTRLADGKFGVLYEGNYTDNMPFATFDDAWLNYVCAPLAVPAVNIAPSATQEVPVTVTNQEATTLSGATATVYTPSGWSATTVPVPDVAPGASVTVTVALTAPADASGPRSLNAAFTTADGRVSQFTFTATTPVAPQVGLTITGSAPARDVAANPYQAGDVLGYTLNVKSTANVAANSVPLTGTFDSGFLPPAAPNCRYNNLAAGASYNCTTAKHTITAADMERGYFVPEATFSITSTTTPSLTKTVQFTGAAVALRDGLISADISGARTDVGRDLATRPYAAGELVPYAFTVKNTSPFVEQVVPTAGNFSPFLPAGAGNCRYLSLPAGQSYECATPRHAVTAEEVEQGFFVPDTTWEVSAAGQSTRTYRINGGEVDLLVRDAALSATVVAEWKDADGDRFASAGDPVTFTYTVGNAGNVALTGLEAPDAGISLPFLAPGDTATATREHVLTAADVAGGSLAASAFEATARNGSKEVTATAEGQPLELKVQPAQPSKEPELTVQDLEDQTPPFDLGTAFKYRTGQKVSLAGLEYGQWYYVYLNKTGYRLGWMFPTTGDTVEFILPPEVRNGRDDVVVLDKDGRRVSFDRLQVTPKGEKI
glycan array binding signal (z-score) [1]: -0.278 | glycan array binding signal (z-score) [2]: -0.321 | glycan array binding signal (z-score) [3]: -0.915 | glycan array binding signal (z-score) [4]: 3.28 | glycan array binding signal (z-score) [5]: 0.256 | glycan array binding signal (z-score) [6]: -0.013 | glycan array binding signal (z-score) [7]: 1.16 | glycan array binding signal (z-score) [8]: 2.56 | glycan array binding signal (z-score) [9]: 1.91 | glycan array binding signal (z-score) [10]: 0.486 | glycan array binding signal (z-score) [11]: 3.4 | glycan array binding signal (z-score) [12]: 3.4 | glycan array binding signal (z-score) [13]: 2.86 | glycan array binding signal (z-score) [14]: 3.44 | glycan array binding signal (z-score) [15]: 3.28 | glycan array binding signal (z-score) [16]: 3.95 | glycan array binding signal (z-score) [17]: 3.32 | glycan array binding signal (z-score) [18]: 3.29 | glycan array binding signal (z-score) [19]: 3.49 | glycan array binding signal (z-score) [20]: 3.65 | glycan array binding signal (z-score) [21]: 3.9 | glycan array binding signal (z-score) [22]: -0.534 | glycan array binding signal (z-score) [23]: -0.274 | glycan array binding signal (z-score) [24]: -0.131 | glycan array binding signal (z-score) [25]: 1.3
